Source: PubChem
Peg3 prom inh = inhibitors of Peg3 promoter; HeLa PEG-Prom luciferase reporter, luminescence, overnight; inhibition, % at 20 µM; 360,000 compounds, 1.7% hits;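 active = inhibition of at least 50% at 20 µM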
LMP1 NFkB inh = inhibitors of Epstein-Barr LMP1-induced NF-kappaB reporter; 350,000 compounds, 0.69% hits; AID 504558; LMP1-induced NF-kappaB luciferase reporter cells, luminescence; inhibition, % at 12.5 µM; in the data active = inhibition above about 41%;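 also: 0% = neutral control wells and 100% = reference inhibitor control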
TROY NFkB inh = TROY signaling inhibition; Q293 LMP1-TROYcd NF-kB luciferase reporter, 4 h; inhibition, % at 10 µM; 360,000 compounds, 0.98% hits;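 active = compounds whose plate-normalised and pattern-corrected inhibition of the luciferase reporter signal at the single screening dose is 50% or more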
HIF-2a inh = HIF-2a inhibition. 786-0 RCC cells HIF-2a reporter, luciferase luminescence, overnight. inhibition, % at 18.8 µM. 360,000 compounds, 0.72% hits. AID 624352;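 active = inhibition of the luminescence signal of 40% or more relative to plate controls, in a single-dose primary screen at 18.75 µM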
TRPM1 prom inh = reduces MITF-dependent TRPM1 promoter luciferase signal | SK-MEL-5 TRPM1 promoter luciferase, 24 h | inhibition, % at 12.5 µM | 330,000 compounds, 0.83% hits | AID 488899;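 active = mean inhibition across replicates of 60% or more, whatever share of single replicates reaches that level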
TWEAK-Fn14 inh = TWEAK-Fn14 signaling inhibition; TWEAK-stimulated Fn14 reporter cells, luciferase luminescence, 8 h; inhibition, % at 10 µM; 360,000 compounds, 2% hits; in the data active = inhibition above about 50%
* = called active by the depositor; nt = not tested or not shown. Shown are actives, neighbours in structure and some others; about 4% of the full set was active somewhere.

SMILES | Peg3 prom inh | LMP1 NFkB inh | TROY NFkB inh | HIF-2a inh | TRPM1 prom inh | TWEAK-Fn14 inh
CC(=O)c1cccc(NC(=O)C2Cc3c(-c4cccc(F)c4)ccnc3O2)c1 (stereo not given) | -11.5 | nt | 20.4 | 6.5 | nt | 28.6
COc1ccc2oc(C(=O)OCC(=O)N(CCC#N)c3ccccc3)c(C)c2c1 | -1.0 | 5.8 | 5.7 | -1.0 | -2.2 | -14.1
Cc1csc(NC(=O)c2cc3c(s2)CCC3)n1 | -119.1 | -29.6 | -46.7 | -91.8 | -16.2 | 68.0*
CCOC(=O)c1sc(NC(=O)c2ccc(S(=O)(=O)N3CCOCC3)cc2)nc1-c1ccccc1 | 15.6 | -2.3 | 33.0 | 21.4 | 13.6 | 64.8*
O=c1[nH]c2ccccc2nc1/C=C(\O)C1CC1 | -44.3 | -1.2 | 6.0 | -41.2 | 0.0 | -29.1
Cc1ccc(Nc2cc(Cl)nc(N)n2)c([N+](=O)[O-])c1 | -43.6 | -12.4 | -11.4 | -62.8 | -2.5 | -16.6
COc1cc(NC(=O)c2cc(-c3ccccc3)on2)cc(OC)c1OC | 4.7 | 5.3 | 16.2 | -20.1 | 3.7 | -12.2
Cc1ccc(C(OCC(O)CNCc2ccc(F)cc2)c2ccccc2)cc1 (stereo not given) | 100.0* | 3.2 | 9.5 | 19.9 | -8.4 | -12.4
c1cc2[nH]snc2c2nc(C3CC3)nc12 | -49.5 | 26.8 | 39.8 | -51.9 | -1.5 | 61.8*
O=C(C1CCCC1)N1CCCC(Nc2ccc(F)cc2)C1 (stereo not given) | 10.6 | 7.3 | -7.2 | 9.0 | 8.1 | -4.1
COc1ccc(CC(N)c2csc(NC(=O)c3cccc(OC(F)(F)F)c3)n2)cc1 (stereo not given) | 94.4* | nt | -3.9 | 19.7 | nt | 21.7
COC(=O)CCCC[C@@H]1SC[C@@H](NC(=O)OC)[C@@H]1NC(=O)OC | 1.7 | 53.4* | -16.2 | 14.4 | 3.8 | 6.3
CC1CCc2c(sc(NC(=O)CSc3nc(N)cc(=O)[nH]3)c2C(N)=O)C1 (stereo not given) | -13.7 | 5.8 | 52.8* | 10.3 | 12.5 | 67.2*
COc1ccccc1CCC(=O)Nc1ncc(C)s1 | -70.0 | -23.0 | -30.9 | -140.9 | -16.1 | -11.5
Cc1cccc(N2CCCn3c2nc2c3c(=O)n(CCN3CCOCC3)c(=O)n2C)c1 | 29.3 | 7.9 | 11.3 | 13.7 | 16.7 | 108.2*
Cc1ccc(-c2csc(NC(=O)c3ccc(-c4ccccc4)cc3)n2)o1 | -118.6 | -2.1 | 48.6 | -132.6 | -1.3 | 67.5*
CC(=O)NC(c1cc(F)c2cccnc2c1O)C1CC1 (stereo not given) | 19.4 | 16.4 | -0.9 | 9.4 | 10.2 | 4.7
CCN(CC(=O)Nc1ccccc1OC)C(=O)CSCC(=O)Nc1ccc(OC)cc1 | 14.9 | -0.1 | 6.5 | 12.3 | 8.9 | 5.2
O=C(CN1C(=O)NC2(CCCC2)C1=O)Nc1cc(S(=O)(=O)N2CCCCC2)ccc1Cl | 12.1 | -4.4 | 16.6 | 5.2 | 13.4 | 1.4
CC1(C(=O)NS(=O)(=O)c2ccccc2OC(F)(F)F)CCN1C(=O)Cc1ccccc1 (stereo not given) | 3.2 | nt | 5.8 | 2.2 | nt | 2.4
O=C(O)c1cccc(Oc2ccc(C(=O)O)c([N+](=O)[O-])c2)c1 | 6.3 | 4.9 | 11.3 | 8.4 | -6.2 | -2.6
CCCc1cnc(Nc2nc(C(N)Cc3ccc(C(F)(F)F)cc3)cs2)nc1 (stereo not given) | 96.5* | nt | 3.0 | 26.9 | nt | -17.0
CCOC(=O)C1CCN(C(=O)C2(NC(=O)NC3CCCCC3)CCCCC2)CC1 | 63.7* | -6.4 | -14.7 | 13.3 | 1.3 | 3.5
CCc1nn2cc(-c3ccccc3)nc2s1 | 35.1 | 66.0* | 84.1* | 22.2 | 19.3 | 93.3*
O=C(CCN1CCc2ccccc2CC1)c1ccc2c(c1)OCCO2 | 105.8* | 12.9 | 11.6 | 16.5 | 3.2 | 0.8
SMILES | Peg3 prom inh | LMP1 NFkB inh | TROY NFkB inh | HIF-2a inh | TRPM1 prom inh | TWEAK-Fn14 inh
CCOc1cc2[nH]c(=O)n(CCc3ccc(OC)c(OC)c3)c(=O)c2cc1OCC | 10.0 | -4.6 | 0.6 | -3.0 | -4.0 | 9.3
CN(C)CCNC(=O)c1ccccc1-c1cc2ccccc2c(=O)o1 | 1.3 | -4.8 | -15.5 | 11.9 | -13.4 | 12.5
COc1cccc(N2CCN(C(C)C(=O)NC34CC5CC(CC(C5)C3)C4)CC2)c1 (stereo not given) | 13.1 | -1.1 | 3.9 | 8.3 | 1.7 | 90.0*
CC12CNCC(C)(CN(C(c3ccccc3)c3ccccc3)C1)C2 | 81.2* | 2.3 | 18.5 | -0.7 | 2.1 | -4.5
O=C1C(O)=C(O)C(=O)c2ccccc21 | 27.4 | -4.3 | 1.1 | 14.4 | 36.9 | 4.1
Cc1ccc([C@H]2C(C(=O)O)=CC[C@@H](c3ccc(Cl)c(Cl)c3)N2S(=O)(=O)c2ccc(C)cc2)cc1 | 13.1 | -1.8 | 57.3* | 0.9 | 5.9 | 9.9
CCOC(=O)C1CCN(C(=O)C2(NC(=O)Nc3ccc(F)cc3F)CCCCC2)CC1 | 15.7 | -15.9 | -0.7 | 11.7 | -5.9 | 0.8
O=C(Nc1ccccc1)C(=O)Nc1ccccn1 | -16.2 | 32.1 | 45.8 | -84.7 | 13.6 | 61.5*
O=C(Nc1cccc(S(=O)(=O)N2CCCCCC2)c1)C1CCN(C(=O)c2ccc(F)cc2)CC1 | -8.8 | -0.8 | 1.1 | -3.0 | 22.3 | 3.6
O=C(COc1ccc(Cl)cc1)Nc1nc(-c2ccc(S(=O)(=O)N3CCOCC3)cc2)cs1 | 13.5 | 19.4 | 46.6 | 10.6 | -2.6 | 71.4*
Cc1noc(C)c1CSCC(=O)Nc1nc2c(F)cc(F)cc2s1 | -53.7 | -4.9 | -22.6 | -95.5 | -10.3 | 1.1
CN(C)c1ccc(CC(=O)N2CCCC(c3cc(C(=O)Nc4ccc(C(C)(C)C)cc4)no3)C2)cc1 (stereo not given) | 17.6 | nt | 38.4 | -3.5 | nt | 79.2*
Oc1ccccc1-c1cc(-c2ccc3c(c2)OCCO3)n[nH]1 | -143.0 | -12.2 | 58.4* | -166.7 | -1.6 | 71.1*
O=C(COC(=O)c1ccco1)c1ccc(F)cc1 | -41.3 | -4.4 | -45.2 | -23.2 | -18.4 | 1.5
CC(=O)N(c1ccccc1)C1CCCC1 | 3.9 | 9.3 | 20.1 | 4.1 | 2.3 | -21.0
CCCc1nn(C)c(C(=O)Nc2ccccc2)c1Cl | -98.9 | -5.1 | 76.3* | -76.4 | -28.0 | 81.4*
CC1=C(C(=O)N(C)C)CC(CC(=O)NC2CCCCC2)C(=O)N1CCCN1CCCC1=O (stereo not given) | 60.4* | 0.3 | -6.6 | 10.2 | nt | 1.4
Cc1ccc(-c2nn(-c3ccccc3)cc2CN(Cc2ccccc2)C(=O)c2ccco2)o1 | 64.6* | 5.3 | 13.2 | 26.2 | 4.6 | -1.0
CCn1c2c(c(=N)c3c1CCC3)CCCC2 | 15.6 | nt | -36.0 | 6.4 | nt | 16.3
O=C(CCN1CCOCC1)c1ccc2c(c1)OCCO2 | -10.4 | -0.2 | 3.7 | 6.0 | 2.2 | 8.9
O=C(O)c1ccc(N/N=C/c2ccncc2)cc1 | -10.5 | 2.8 | 0.6 | -32.8 | 8.0 | 35.4
CN(C)CCNC(=O)c1cccc2nc3c(ccc4ccccc43)nc12 | 98.3* | 2.6 | -82.5 | 27.9 | 85.8* | -88.2
